Compound activity: PubChem BioAssay, ICCB-Longwood Screening Facility, Harvard Medical School
Sa helicase inh = inhibitors of S. aureus replicative helicase, primary screen, biochemical, fluorescence unwinding readout; replicative DNA helicase (DnaC/DnaB), Staphylococcus aureus; purified S. aureus helicase, fluorescence unwinding assay; inhibition, % (test concentration not listed); 120,000 tested, 0.05% active; AID 485395, 2010; in the data active means inhibition above about 25%, passing the limit was not always enough;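 further: 0% = mean of negative control wells and 100% = mean of positive control wells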
Sa growth 42C = S. aureus growth inhibition at 42 and 30 °C, primary screen, LtaS inhibitor project, RN4220, two temperatures. OD600, 20 h, 42 °C; active compounds read low. relative growth, % (concentration not given with the values). 170,000 tested, 0.53% active;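 active means relative growth at most 50% at the other temperature and 20+ points below 30 °C, or under 10% at both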
Active calls of the source: *; nt = no result given; ! = a repeat was not active. The entries come from a sample that favours hits as a whole.

SMILES	Sa helicase inh	Sa growth 42C
C=CCn1c(=N)n(CC(=O)c2ccc(-c3ccccc3)cc2)c2ccccc21	13	5.3*
C/C(=N\OC(=O)c1ccccc1)c1cc(-c2ccccc2)no1	3	101
c1ccc(CN2CCC(NC3CCCC3)CC2)cc1	-2	111
Cc1sc2nc(CC#N)[nH]c(=O)c2c1C	-42	91
O=C(Nc1ccc(F)cc1)Oc1ccccc1N1CCOCC1	-6	95
Cc1cccc(CS(=O)(=O)c2ncc(Cl)c(C(=O)Nc3nnc(C(C)C)s3)n2)c1	nt	5.0*
CNC(=O)c1c[nH]n2c(=O)c(Cc3ccccc3F)c(C)nc12	nt	105
CCn1c(=O)n(CC)c2cc(S(=O)(=O)NC(C)C)ccc21	3	82
O=C1C=C(Cc2ccc(F)cc2)C(=O)c2ccccc21	5	0.2*
Cc1cc2ncc(-c3ccccc3)nc2cc1C	-16	104
COc1cc(Cl)c(C)cc1NC(=O)COC(=O)CCC1CCCC1	3	92
Clc1ccc(OCCn2ccnc2)c(Br)c1	9	3.1*
Oc1ccccc1CNc1ccc2c(c1)ncn2C1CCCCC1	6	109
Cc1onc(-c2ccccc2Cl)c1C(=O)N[C@@H]1C(=O)N2[C@@H]1SC(C)(C)[C@@H]2C(=O)O	nt	0.0*
CO/N=C(\C(=O)NC1C(=O)N2C(C(=O)OCOC(=O)C(C)(C)C)=C(/C=C\c3scnc3C)CSC12)c1csc(N)n1 (stereo unspecified)	nt	5.1*
FC(F)Sc1ccc(N=C=S)cc1	3	-0.8*
CCCCc1oc2ccccc2c1C(=O)c1ccc(O)cc1	4	32
O=C(Cn1ncc2ccsc2c1=O)N1CCCC1	5	85
C/C(=N\O)c1cc(-c2ccccc2)no1	nt	-0.7*
Cc1noc(C)c1C(=O)Nc1nnc(SCc2ccc(Cl)cc2)s1	4	4.9*
NC[C@H]1O[C@H](O[C@H]2[C@H](O)[C@@H](O[C@H]3O[C@H](CO)[C@@H](O)[C@H](N)[C@H]3O)[C@H](N)C[C@@H]2N)[C@H](N)C[C@@H]1O	nt	-0.6*!
CC(C)c1nc(C#N)c(NCc2cccnc2)o1	-11	92
CC(Oc1ccc2c3c(c(=O)oc2c1)CCC3)C(=O)O (stereo unspecified)	18	nt
Cn1c(CCC(=O)OCC(=O)N2CCN(S(=O)(=O)c3ccc(Cl)cc3)CC2)nc(=O)c2ccccc21	14	76
N#C/C(=C\c1ccc(-c2cc(C(F)(F)F)ccc2Cl)o1)C(=O)O	-5	96
SMILES	Sa helicase inh	Sa growth 42C
O=C(O)[C@H]1/C(=C/CO)O[C@@H]2CC(=O)N21	nt	15*
O=C(OCCOc1ccc(Cl)cc1)c1ccc(O)cc1O	2	22
Cc1cccc(Cn2nnc3c(=O)[nH]c(C4CCCN(C(=O)c5ccccc5Cl)C4)nc32)c1 (stereo unspecified)	nt	93
CN(C)c1nc(OC(C(F)(F)F)C(F)(F)F)nc(N(c2ccccc2)c2ccccc2)n1	13	103
Oc1cccc(N=Cc2cc(Br)ccc2O)c1	-10	32*
CN(C)CCC(=O)c1ccc2c(c1)OCO2	3	87
Cc1c(C(=O)N2CCc3ccccc32)sc2nc3n(c(=O)c12)CCCC3	3	91
CC(=O)n1cccc1C#N	5	103
COc1cc(C2Nc3c(C)cc(C)cc3-c3cc(C)nn32)cc(OC)c1O (stereo unspecified)	nt	105
COc1cccc2c1C(=O)c1c(O)c3c(c(O)c1C2=O)C[C@@](O)(C(=O)CO)C[C@@H]3O[C@H]1C[C@H](N)[C@@H](O)[C@H](C)O1	nt	2.0*
O=C(Cn1c(=O)oc2ccccc21)N1CCN(S(=O)(=O)/C=C/c2ccccc2)CC1	-9	90
C=C(C)C(=O)OCCc1ccc(O)c(-n2nc3ccccc3n2)c1	1	90
Cc1ccc(C)c([C@H]2[C@H](C(=O)c3ccccc3)N3c4ccccc4C=CC3C2(C#N)C#N)c1 (stereo partly specified)	-6	56
CCN1/C(=C/c2sc3ccccc3[n+]2CCO)Sc2ccccc21	44*	28
O=C(CC(c1ccccc1)c1ccccc1)NCCN1CCOCC1	15	112
